# PubChem BioAssay AID1159580 (chemical genetic matrix, 2015)
# Out of some 5,500 compounds screened, about 2,000 (36%) were called active. Not shown: some 18% with an inconclusive outcome. The list shows a part of the results. A number with no mark means an inactive call. Rule as the data show it: active = normalized growth mostly below about 0.91 (no sharp cut-off); inconclusive = no clear call, values can overlap the other calls; inactive = mostly above about 0.92.
# Test: chemical genetic growth profiling, strain panel (AID 1159580);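 also: tested at 20 µM; growth read once vehicle control cultures reached saturation at 30 °C; 1 = growth at the plate median or of vehicle wells; lower values mean less growth of the strain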
# Conditions: S. cerevisiae deletion strains, growth OD
smiles,measurement,setting,value
Nc1c(S(=O)(=O)O)cc(Nc2ccc(Nc3nc(Cl)nc(Nc4ccc(S(=O)(=O)O)cc4)n3)c(S(=O)(=O)O)c2)c2c1C(=O)c1ccccc1C2=O,normalized growth,"locus YAL013W, strain DEP1, active compounds read low",0.977
same,normalized growth,"locus YAL040C, strain CLN3, active compounds read low",1.09
same,normalized growth,"locus YCL061C, strain MRC1 (second series), active compounds read low",1.01
same,normalized growth,"locus YDR150W, strain NUM1, active compounds read low",1.03
same,normalized growth,"locus YDR363W, strain ESC2, active compounds read low",1.01
same,normalized growth,"locus YER002W, strain NOP16, active compounds read low",1.03
same,normalized growth,"locus YGR078C, strain PAC10, active compounds read low",1.04
same,normalized growth,"locus YMR307W, strain GAS1, active compounds read low",1.05
same,normalized growth,"locus YNL128W, strain TEP1, active compounds read low",1.03
same,normalized growth,"locus YNL175C, strain NOP13, active compounds read low",1.03
same,normalized growth,"locus YNL197C, strain WHI3, active compounds read low",1.04
same,normalized growth,"locus YNL224C, strain SQS1, active compounds read low",1.04
same,normalized growth,"locus YNL322C, strain KRE1, active compounds read low",1.01
same,normalized growth,"locus YOR083W, strain WHI5 (second series), active compounds read low",1.04
same,normalized growth,"locus YPL241C, strain CIN2, active compounds read low",1.02
CC(=O)O[C@H]1[C@@H]2[C@@H](OC(=O)Cc3ccccc3)[C@@H](C)C[C@]2(OC(C)=O)C(=O)/C(C)=C/[C@H]2[C@H](CC[C@@]13CO3)C2(C)C,normalized growth,"locus YAL021C, strain ccr4, active compounds read low",0.975
same,normalized growth,"locus YAL026C, strain drs2, active compounds read low",0.985
same,normalized growth,"locus YAL030W, strain snc1, active compounds read low",0.986
same,normalized growth,"locus YBL061C, strain skt5, active compounds read low",0.984
same,normalized growth,"locus YBR009C, strain hhf1, active compounds read low",1
same,normalized growth,"locus YBR023C, strain chs3, active compounds read low",0.982
same,normalized growth,"locus YBR171W, strain sec66, active compounds read low",0.976
same,normalized growth,"locus YBR231C, strain swc5, active compounds read low",0.988
same,normalized growth,"locus YBR279W, strain paf1, active compounds read low",0.983
same,normalized growth,"locus YCL011C, strain gbp2, active compounds read low",0.979
same,normalized growth,"locus YCL016C, strain dcc1, active compounds read low",0.989
same,normalized growth,"locus YCL061C, strain MRC1, active compounds read low",0.992
same,normalized growth,"locus YCL069W, strain vba3, active compounds read low",0.991
same,normalized growth,"locus YCR088W, strain abp1, active compounds read low",0.992
same,normalized growth,"locus YDL005C, strain med2, active compounds read low",0.976
same,normalized growth,"locus YDL040C, strain nat1, active compounds read low",0.978
same,normalized growth,"locus YDR001C, strain nth1, active compounds read low",0.985
same,normalized growth,"locus YDR069C, strain doa4, active compounds read low",0.98
same,normalized growth,"locus YDR137W, strain rgp1, active compounds read low",0.85
same,normalized growth,"locus YDR159W, strain sac3, active compounds read low",0.977
same,normalized growth,"locus YDR195W, strain ref2",1.01
same,normalized growth,"locus YDR297W, strain sur2, active compounds read low",0.97
same,normalized growth,"locus YDR334W, strain swr1, active compounds read low",0.934
same,normalized growth,"locus YDR335W, strain msn5, active compounds read low",0.978
same,normalized growth,"locus YDR392W, strain spt3, active compounds read low",0.84
same,normalized growth,"locus YEL003W, strain gim4, active compounds read low",0.981
same,normalized growth,"locus YEL037C, strain rad23, active compounds read low",0.987
same,normalized growth,"locus YEL061C, strain CIN8 (second series), active compounds read low",0.984
same,normalized growth,"locus YER015W, strain faa2, active compounds read low",0.989
same,normalized growth,"locus YER016W, strain bim1, active compounds read low",0.979
same,normalized growth,"locus YER111C, strain swi4, active compounds read low",0.992
same,normalized growth,"locus YER155C, strain BEM2 (second series), active compounds read low",0.984
same,normalized growth,"locus YFR010W, strain ubp6, active compounds read low",0.977
same,normalized growth,"locus YGL167C, strain pmr1, active compounds read low",0.97
same,normalized growth,"locus YGL173C, strain kem1, active compounds read low",0.958
same,normalized growth,"locus YGL227W, strain vid30, active compounds read low",0.99
same,normalized growth,"locus YGL240W, strain doc1, active compounds read low",0.99
same,normalized growth,"locus YGL253W, strain hxk2, active compounds read low",0.974
same,normalized growth,"locus YHR013C, strain ard1, active compounds read low",0.926
same,normalized growth,"locus YHR027C, strain rpn1, active compounds read low",0.983
same,normalized growth,"locus YHR030C, strain SLT2, active compounds read low",0.988
same,normalized growth,"locus YHR079C, strain IRE1, active compounds read low",0.981
same,normalized growth,"locus YHR142W, strain chs7, active compounds read low",0.958
same,normalized growth,"locus YJL092W, strain hpr5, active compounds read low",0.97
same,normalized growth,"locus YJL095W, strain BCK1 (second series), active compounds read low",0.977
same,normalized growth,"locus YJL095W, strain BCK1, active compounds read low",0.989
same,normalized growth,"locus YJL115W, strain asf1, active compounds read low",0.969
same,normalized growth,"locus YJL129C, strain trk1, active compounds read low",0.941
same,normalized growth,"locus YJL154C, strain vps35, active compounds read low",0.993
same,normalized growth,"locus YJL164C, strain tpk1, active compounds read low",0.982
same,normalized growth,"locus YJL166W, strain qcr8, active compounds read low",0.981
same,normalized growth,"locus YJL187C, strain SWE1, active compounds read low",0.988
same,normalized growth,"locus YJR066W, strain TOR1, active compounds read low",0.963
same,normalized growth,"locus YKL160W, strain elf1, active compounds read low",0.972
same,normalized growth,"locus YKR026C, strain gcn3, active compounds read low",0.982
same,normalized growth,"locus YKR091W, strain srl3, active compounds read low",0.985
same,normalized growth,"locus YLL001W, strain dnm1, active compounds read low",0.98
same,normalized growth,"locus YLL026W, active compounds read low",0.98
same,normalized growth,"locus YLL041C, strain sdh2, active compounds read low",0.97
same,normalized growth,"locus YLR027C, strain aat2, active compounds read low",0.975
same,normalized growth,"locus YLR113W, strain HOG1, active compounds read low",0.966
same,normalized growth,"locus YLR221C, strain rsa3, active compounds read low",0.975
same,normalized growth,"locus YLR258W, strain gsy2, active compounds read low",0.986
same,normalized growth,"locus YLR262C, strain YPT6 (second series), active compounds read low",0.878
same,normalized growth,"locus YLR320W, strain mms22, active compounds read low",0.971
same,normalized growth,"locus YLR342W, strain FKS1, active compounds read low",0.966
same,normalized growth,"locus YLR357W, strain rsc2, active compounds read low",1.03
same,normalized growth,"locus YLR370C, strain arc18, active compounds read low",0.987
same,normalized growth,"locus YLR384C, strain iki3, active compounds read low",0.983
same,normalized growth,"locus YML120C, strain ndi1, active compounds read low",0.967
same,normalized growth,"locus YMR058W, strain fet3, active compounds read low",0.98
same,normalized growth,"locus YMR125W, strain sto1, active compounds read low",1
same,normalized growth,"locus YMR129W, active compounds read low",0.989
same,normalized growth,"locus YMR205C, strain PFK2, active compounds read low",0.984
same,normalized growth,"locus YMR231W, strain pep5, active compounds read low",0.993
same,normalized growth,"locus YNL071W, strain lat1, active compounds read low",0.914 (active)
same,normalized growth,"locus YNL183C, strain NPR1, active compounds read low",0.909
same,normalized growth,"locus YNL209W, strain ssb2, active compounds read low",0.989
same,normalized growth,"locus YNL248C, strain rpa49, active compounds read low",0.98
same,normalized growth,"locus YNL322C, strain KRE1 (second series), active compounds read low",0.981
same,normalized growth,"locus YNR049C, strain mso1, active compounds read low",0.978
same,normalized growth,"locus YOR001W, strain rrp6, active compounds read low",0.955
same,normalized growth,"locus YOR070C, strain gyp1, active compounds read low",0.985
same,normalized growth,"locus YOR080W, strain dia2, active compounds read low",0.974
same,normalized growth,"locus YOR083W, strain WHI5, active compounds read low",0.972
same,normalized growth,"locus YOR106W, strain vam3, active compounds read low",0.951
same,normalized growth,"locus YOR231W, strain MKK1, active compounds read low",0.961
same,normalized growth,"locus YOR265W, strain rbl2, active compounds read low",0.983
same,normalized growth,"locus YOR270C, strain vph1, active compounds read low",0.815
same,normalized growth,"locus YOR290C, strain snf2, active compounds read low",0.929
same,normalized growth,"locus YPL051W, strain arl3, active compounds read low",0.958
same,normalized growth,"locus YPL078C, strain atp4, active compounds read low",0.978
same,normalized growth,"locus YPL106C, strain sse1, active compounds read low",1
same,normalized growth,"locus YPL240C, strain hsp82, active compounds read low",0.966
same,normalized growth,"locus YPL256C, strain CLN2, active compounds read low",0.967
